Source: the supplement of paper PMC6555819

How the values were obtained:
Assay in all cases: PBM binding z-score (relative to random genomic background probes); higher = stronger binding; sequences stand for … in GC…GCGATTGACAGCGTAGAATGAAGG
[1] = system: PPARg:RXRa DBDmut IVT, anti-RXR (DBD mutation: RXRa K156A/R161A, NR concentration 270 nM, RXRa partner concentration 90 nM)
Outline: (§1)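 Binding z-scores take random background probes as their reference. They come from custom Agilent 4×180K protein-binding microarrays incubated 1 h with ligand-free nuclear receptor dimers, with antibodies against each partner (one per run) detecting binding. Scanned fluorescence was regression-normalized.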

[2] = system: PPARg:RXRa IVT, anti-PPARg (NR concentration 270 nM, RXRa partner concentration 90 nM)
Outline: as §1

[3] = system: PPARg DBDmut:RXRa IVT, anti-PPARg (DBD mutation: PPARg1 K132A/R137A, NR concentration 270 nM, RXRa partner concentration 90 nM)
Outline: as §1

[4] = system: PPARg DBDmut IVT, anti-PPARg (DBD mutation: PPARg1 K132A/R137A, NR concentration 270 nM)
Outline: as §1

[5] = system: PPARg homodimer (NR concentration 180 nM)
Outline: as §1

[6] = system: PXR:RXRa (NR concentration 270 nM, RXRa partner concentration 90 nM)
Outline: as §1

[7] = system: PXR homodimer (NR concentration 270 nM)
Outline: as §1

[8] = system: RARa:RXR (NR concentration 270 nM, RXRa partner concentration 90 nM)
Outline: as §1

[9] = system: RARa homodimer (NR concentration 270 nM)
Outline: as §1

[10] = system: RARb:RXRa (NR concentration 270 nM, RXRa partner concentration 90 nM)
Outline: as §1

[11] = system: RARb homodimer (NR concentration 270 nM)
Outline: as §1

[12] = system: RARg:RXRa (NR concentration 270 nM, RXRa partner concentration 90 nM)
Outline: as §1

[13] = system: RARg homodimer (NR concentration 270 nM)
Outline: as §1

[14] = system: RXRa DBDmut IVT, anti-RXR (DBD mutation: RXRa K156A/R161A, NR concentration 90 nM)
Outline: as §1

[15] = system: RXRa homodimer (NR concentration 180 nM)
Outline: as §1

[16] = system: THRa:RXRa (NR concentration 90 nM, RXRa partner concentration 90 nM)
Outline: as §1

[17] = system: THRa homodimer (NR concentration 90 nM)
Outline: as §1

[18] = system: VDR:RXRa (NR concentration 270 nM, RXRa partner concentration 90 nM)
Outline: as §1

[19] = system: VDR homodimer (NR concentration 270 nM)
Outline: as §1

Sequence | PBM binding z-score [1] | PBM binding z-score [2] | PBM binding z-score [3] | PBM binding z-score [4] | PBM binding z-score [5] | PBM binding z-score [6] | PBM binding z-score [7] | PBM binding z-score [8] | PBM binding z-score [9] | PBM binding z-score [10] | PBM binding z-score [11] | PBM binding z-score [12] | PBM binding z-score [13] | PBM binding z-score [14] | PBM binding z-score [15] | PBM binding z-score [16] | PBM binding z-score [17] | PBM binding z-score [18] | PBM binding z-score [19]
TCTAGTTGGTCAAAGGTCACACAGTCGAAATGCG | 3.56 | 5.99 | 1.3 | 1.88 | 4.79 | 6.01 | 1.76 | 7.79 | 3.16 | 5.05 | 5.27 | 7.05 | 6.38 | 1.73 | 8.22 | 4.12 | 2.06 | 5.68 | 2.98
GCATATAGGTAATACAACGTGAAAGTCCGATTGT | 4.04 | 2.2 | 0.468 | 0.495 | -0.277 | -0.414 | -0.12 | -0.549 | 0.219 | -0.451 | -0.603 | 0.114 | 0.451 | 0.181 | 0.119 | -0.366 | -0.557 | -0.316 | -0.205
GCTTACGGGTCAAAGGTGATAGCATGAATAGAAT | 5.42 | 5.3 | 1.11 | 0.857 | 2.81 | 4.78 | -0.0532 | 6.93 | 0.406 | 4.09 | 2.94 | 5.62 | 4.21 | 2.43 | 7.79 | 3.15 | -0.0269 | 4.42 | 1.07
CCTCGGACGACAGAAGGTCAGAGCTGTCCGCTTT | -0.0338 | -0.307 | -1.28 | -2.04 | 1.12 | 1.35 | -0.144 | 2.01 | -0.163 | 2.67 | 3.09 | 2.54 | 2.68 | 0.306 | 1.98 | 1.57 | -0.117 | 0.84 | 0.204
ACTATTAGTTGACTTCGGGCAACCGATACGACGC | -0.0241 | 0.38 | 0.985 | 0.939 | 0.728 | 0.138 | 0.00546 | 0.411 | 0.245 | 0.417 | 0.558 | 0.37 | 0.691 | 0.225 | 0.42 | 1.06 | 0.256 | 0.179 | 0.371
CCGAGTAGCTTATGGGGCATTCAGGCAACGGTGA | 0.454 | 0.117 | -1.42 | -1.07 | -0.422 | -0.731 | -0.54 | -0.568 | -0.432 | -0.266 | -0.2 | -0.278 | -0.43 | 0.0685 | -0.245 | -0.153 | -0.655 | -0.651 | -0.541
CCAGACAGGTGAGATGGTAACTCAGCCTCGATTA | 0.95 | 0.00345 | -0.391 | -0.721 | 0.16 | -0.343 | 0.189 | -0.347 | 0.738 | 0.229 | 0.103 | 0.164 | 0.225 | -0.124 | -0.0452 | -0.143 | 0.146 | -0.293 | 0.202
CCTGCTAGGTCATGGGCAGCTAATCTACAGTATG | 4.17 | 3.73 | 0.149 | -0.33 | 1.36 | 1.1 | -0.682 | 2.68 | 0.607 | 3.83 | 2.79 | 4.04 | 4.39 | 1.05 | 2.83 | 2.89 | 0.639 | 1.19 | -0.0786
TAGCCTAGGTCAGATCGGGCCAGTACACGCTATA | 0.552 | 1.62 | -0.751 | -0.825 | 0.487 | 1.33 | -0.37 | 0.937 | -0.817 | 3.22 | 2.33 | 2.85 | 3.65 | -0.269 | 1.55 | 4.29 | 0.126 | 0.906 | 0.0191
CCTATTAGTTGACCATAAGGGCAACCGTAGCTCG | 0.583 | 0.704 | 0.408 | 0.82 | 1.76 | 0.746 | 0.617 | 0.869 | 1.7 | 1.66 | 1.93 | 1.09 | 1.25 | 0.707 | 0.63 | 1.92 | 1.29 | 0.674 | 0.902
CTTGCTAGGTCATGGTCAGCTAATCTACAGTATG | 4.97 | 4.72 | 0.897 | 0.605 | 1.37 | 1.45 | -0.306 | 2.48 | 0.17 | 3.66 | 3.07 | 3.94 | 4.57 | 1.95 | 2.77 | 2.96 | 1.27 | 1.59 | 0.195
CCTGCTAGGTCATAGTCAGCTAATCTACAGTATG | 3.96 | 3.31 | 0.51 | 0.574 | 1.15 | 1.16 | -0.0222 | 1.73 | 0.243 | 3.54 | 2.32 | 3.3 | 3.57 | 2.08 | 2.13 | 2.62 | 0.766 | 1.28 | 0.519
CCTCGGAGGACAATAGGAGGTCAGAGCTGCCAGA | -0.0175 | 0.979 | -0.47 | -1.32 | 1.01 | 1.76 | 0.364 | 2.08 | -0.149 | 2.29 | 3.18 | 2.71 | 2.63 | -0.00493 | 1.64 | 2.43 | 0.711 | 1.51 | 0.843
TGTTGTAGATCAATAGAGGTTAAGAAAGTGCGCT | -0.0957 | 0.893 | 1.29 | 1.09 | 1.38 | 3.29 | 0.289 | 1.76 | 1.61 | 1.01 | 1.3 | 1.06 | 0.973 | -0.255 | 1.25 | 2.39 | -0.0243 | 1.92 | 0.759
TCTAGCAGGCCAGAGGGTCACTCGAGAGGTACGG | 0.838 | 0.906 | -0.167 | -1.13 | 0.221 | 1.24 | -0.669 | 2.4 | -0.335 | 2.19 | 2.65 | 2.47 | 2.33 | 0.0685 | 2.58 | 1.37 | -0.427 | 1.39 | 0.163
